Results published in PubChem BioAssay AID372 (MTDP, 2006).
The whole screen tested about 100,000 compounds, of which about 770 (0.77%) were called active. Shown is part of a subset that was picked to be rich in actives. Unmarked numbers belong to inactive results. Cut-off read from the data, not from the text of the source: active = inhibition above about 50%; inactive = the rest.

Each compound was assayed against Gag-Pol polyprotein (Human immunodeficiency virus type 1 group M subtype B (isolate HXB2)) (UniProt P04585) (assay: RNase H inhibition, HIV 1 Gag Pol polyprotein, FRET biochemical assay, screening (AID 372)). Settings: HIV-1 RT RNase H, FRET RNA/DNA substrate fluorescence; at 10 µM; active compounds read high.

Row | Structure (SMILES) | inhibition
1 | O=C1NC(=O)N(Cc2ccccc2)C(=O)/C1=C/c1ccc(-c2cccc([N+](=O)[O-])c2)o1 | 38%
2 | COc1cc([N+](=O)[O-])ccc1NC(=S)NC(=O)/C=C/c1ccccc1 | 12%
3 | Cc1nnc(SCC(=O)NC(C)c2ccccc2)[nH]c1=O (stereo not drawn) | 0%
4 | O=C1NC(=O)N(c2ccccc2)C(=O)/C1=C\c1cccn1-c1ccc([N+](=O)[O-])cc1 | 22%
5 | O=[N+]([O-])c1ccc2nc3c([nH]c4ccccc43)c(N3CCOCC3)c2c1 | 6%
6 | O=C(Nc1ccc(S(=O)(=O)N2CCOCC2)cc1)c1ccccc1Cl | 0%
7 | O=C1NC(=O)N(Cc2ccco2)C(=O)/C1=C\c1ccc(-c2ccc(Br)cc2)o1 | 53% (active)
8 | COc1ccccc1C1NC(=O)NC(C)=C1C(=O)OC(C)C (stereo not drawn) | 8%
9 | CC(C)COc1ccc(/C=C2\SC(=S)NC2=O)cc1 | 22%
10 | COc1ccc(C2NC(=O)NC(C)=C2C(=O)OCC(Cl)(Cl)Cl)cc1OC (stereo not drawn) | 2%
11 | COc1ccc(Cl)cc1N(CC(=O)N1CCC(C)CC1)S(=O)(=O)c1ccc(C)c([N+](=O)[O-])c1 | 6%
12 | O=c1[nH]c(=O)n(-c2ccccc2Cl)c(O)c1C=C1C=CC=N1 | 0%
13 | Cc1nnc(N/N=C/c2cccc([N+](=O)[O-])c2)[nH]c1=O | 8%
14 | Cc1cc(N2Cc3ccccc3C2)ccc1/C=C1\C(=O)NC(=O)N(Cc2ccco2)C1=O | 42%
15 | Cc1cc(C)c(N/C=C(\C#N)c2nc(-c3ccc(Cl)cc3Cl)cs2)c(C)c1 | 27%
16 | Cc1ccc(-c2nc3cc(Cl)cc(Cl)c3o2)cc1NC(=O)Cc1ccc(Cl)cc1 | 38%
17 | COc1ccc2oc(=O)c(-c3csc(Nc4ccccc4)n3)cc2c1 | 17%

Row | Structure (SMILES) | inhibition
18 | O=C(CSc1nc2ccc(N3C(=O)c4ccccc4C3=O)cc2s1)Nc1ccc(F)cc1 | 11%
19 | CCN(CC)S(=O)(=O)c1ccc(Cl)c(C(=O)Nc2ccc(OC)cc2)c1 | 0%
20 | O=C(/C=C/c1ccco1)/C=C/c1ccc(-c2ccc(Cl)c(Cl)c2)o1 | 52% (active)
21 | CC1=NN(c2ccccc2)C(=O)C1C(c1ccccc1)C(C#N)C#N (stereo not drawn) | 54% (active)
22 | COc1cc(/C=N\Nc2nnc3c(n2)[nH]c2c(C)cccc23)ccc1O | 11%
23 | Cc1cccc(NC(=O)C(=O)NNC(=O)c2ccccc2C)c1 | 4%
24 | COc1ccc(/C=C2\SC(=S)N(CCC(=O)Nc3cc(Cl)ccc3O)C2=O)cc1 | 53% (active)
25 | Cc1ccc(C(=O)N2N=C(c3ccc(Cl)cc3)CC2(O)C(F)(F)F)o1 (stereo not drawn) | 20%
26 | CCCOC(=O)c1ccc(NC(=O)c2cccc([N+](=O)[O-])c2)cc1 | 17%
27 | CCCC1=C(C(=O)OCC)C(c2ccc(Cl)cc2Cl)NC(=O)N1 (stereo not drawn) | 4%
28 | CCOC(=O)c1sc(NC(=O)/C=C/c2cccc([N+](=O)[O-])c2)nc1C | 6%
29 | CSc1ccc(/C=C2\C(=O)NC(=O)N(c3ccc(Br)c(C)c3)C2=O)cc1 | 0%
30 | O=C(Nc1ccc(O)cc1)c1ccc2c(c1)C(=O)N(c1ccccn1)C2=O | 13%
31 | CC(C(=O)N1CCOCC1)N1C(=O)c2cccc3cccc(c23)C1=O (stereo not drawn) | 19%
32 | Fc1ccccc1COc1cccc(/C=N/Nc2ccccc2)c1 | 11%
33 | Nc1c2c(cc3ccccc13)C(=O)c1ccccc1C2=O | 46%
